# In all, about 9,900 sequences were measured (“r (bound/input frequency ratio)”: median about 0.7, highest 2% from about 6.5 on). The list comes from a sample in which the highest values are over-represented; it also holds similar and randomly drawn sequences.
# B1: ENSMUSG00000061578.330|Ksr2|114:118 (ssRNA)
# RNA: GGGAGUUCUACAGUCCGACGAUCGCUUCGAUAUCCGCAUGCUACUCCAAGGAAGCCAGGGGAGGGGGACUCCUCAGGAAGGAGUGACCAGUCACCUGCCUCCCAGGGUUCUGCCUUGCCCUUAAGCUAGGGUCCUUCAAGCAUCCACAGACUUAGACACACGUGGUAACAUGCUUGUAAUCCUGGCACUCUGGAGGCUGAGGCAGGAGGAUAACAAGUCUAGACUAUAUAUGAUUUCUGAGGGUCUGUUAGUGAAUAAGUACCUGGAUGACAUGGGACAAGUCCCAGCCUUCCCUGCUCCUGCCUCUUGCGGUCGCACUAGUGUGGAAUUCUCGGGUGUCAAGG
# B2: ENSMUSG00000061578.809|Ksr2 (ssRNA)
# RNA: GGGAGUUCUACAGUCCGACGAUCGCUUCGAUAUCCGCAUGCUACUUUGCCUCUACUAGAUGAUCUUGCAUCUGUCUUUGUGGGACUCUUUUUAUGAGGAACCAGUCCUGUUGAAUCGGGGUGCUCUGUAUUAGUUAUUUUUGUAACUUGUGAUUGUAACCAAAUGCCCGAUAGAAACAGCAUUCUGGCUCACAGUUUCAAAGGGCUCAGUCCAUAGCUGCCUGACUCUGUGUUUCUAGGCCUUUCUUGAGGCAAGUGUUCAUCAUGAUAGUGUGAGGGUGAGGAGGAGUUUCUUCAUGGCAAACUCUUGCGGUCGCACUAGUGUGGAAUUCUCGGGUGUCAAGG
# B3: ENSMUSG00000034801.220|Sos2 (ssRNA)
# RNA: GGGAGUUCUACAGUCCGACGAUCGCUUCGAUAUCCGCAUGCUAAUUUGACUAAUUUGUAAGUCUGGAACAAAAGUGUCUUAUGGCAUAAGAACCAACUGCCAUUGUCAAACCUAUUAACUGUCUUUAAUCUCGUGUUAACUGAAAUUUUUGAAAAGUUUUUCCAGAUUAGUAAUAUUUAAACAGAAAAUACUUUAAAAAGCUUUAUUAAAUUUUUUAAUCAGGAUAAAGCUUUGCCAUUUGGAUACUAUCAUUCAAAGUGAUCAAGGUAUGUAUGUUAUGCUGAUAGUGCAGUAGCAGCCAUUCUCUUGCGGUCGCACUAGUGUGGAAUUCUCGGGUGUCAAGG
# B4: ENSMUSG00000031028.102|Tub (ssRNA)
# RNA: GGGAGUUCUACAGUCCGACGAUCGCUUCGAUAUCCGCAUGCUAGGCCCAAAGGGGGUUAGGAGUGGUAGGGAUAGGUGCGUGGCAGGUCCCUGCUAGGAUUGCAGGGGCCUGGCCAUGUGUAUUAGCUGGAGGCUUAGAAUGCUAGCUCAUUUGUUGCUACAGAUUUGCCCAGUGCUUGCACACGUAAGAACCCAGCUCUCAAGGCCAAAUAUCUGAGUGGAUGGGGAUGAUAGGAGUCAUCCAGUAGACUCCCUACAUCAGGGCUCUCAGCAGCCCCAGCACAACACCUAUGACACACACACCUCUUGCGGUCGCACUAGUGUGGAAUUCUCGGGUGUCAAGG
# B5: ENSMUSG00000032194.202|Kank2|53:57 (ssRNA)
# RNA: GGGAGUUCUACAGUCCGACGAUCGCUUCGAUAUCCGCAUGCUAGACAGGCUGCACCUUUCUCUAACUGGGGUUCCUUUCUGGCCCCAGGAUCUCACACACGUUCGUGGGGGGAUUUUGUUGUUGUUUCUUUGUUUCUUUUCUUCAUAAAGAAGAAAAAGGAAACAACUUCUAGAUGUGCCUUGCGAUAGGGAGGACUUUGUCCUCUCAAGUCUCCCUGUCGUAUCCAGAUCACAGCUGAACCCACUGGGCCUUGGCGCCAAACCUCAGCAGGGCAGCAUUGAGACUCAUGGACUAAAGGAAAGCUCUUGCGGUCGCACUAGUGUGGAAUUCUCGGGUGUCAAGG
# B6: ENSMUSG00000022095.275|Fam160b2|1:15;62:66;198:203 (ssRNA)
# RNA: GGGAGUUCUACAGUCCGACGAUCGCUUCGAUAUCCGCAUGCUACACACACACACACACAGAGAGAGAGAGAGAGAGAGAGAGCUGUGAGUACACAUGGGUGCUGCACACGGACAGGAGCAGAUCUUGGUGGAGUGGGUCUACACUUGAGAUUUGUACUCGUUUGAGAGGCUGGGCAAUACUCAAUGCACUUUGGCAUUUGCAUGGUGUCUUCACAACAGCACAGCAAUAAACAUUGUGAUACACACGACAUGCUGACUCUCCCCAGUCUGCUUUUCUUUUCCCCAAGCUUUUCUGCCCCUGUACUCUUGCGGUCGCACUAGUGUGGAAUUCUCGGGUGUCAAGG
# B7: ENSMUSG00000061578.1471|Ksr2|12:16 (ssRNA)
# RNA: GGGAGUUCUACAGUCCGACGAUCGCUUCGAUAUCCGCAUGCUAUGGAUGGAUAGCAUACUGAAUAAAUGGAUGGAUGGAUGGAUUGAUUUGUGAAUGAAUGGAUGAAUGGAUGGGUAGGUGGGUGGAUGCAUAGGCAAGUAGAUGAAUGAAUAUGUGGGUAGAAGGGUGAGUGGGUGGAUGAAUGGAUGGAUAGGUUGGUAGGUUAAUGUAUUCGUGGAUGGGUGAAUGGAUGGAUGGAUAGAUAGAUGGGAAGGUGGAUGGACAGAUGGAUGGAUGGAUAGAUAGAUGGACAGGUGGUUGGUCUCUUGCGGUCGCACUAGUGUGGAAUUCUCGGGUGUCAAGG
# B8: ENSMUSG00000061578.1474|Ksr2 (ssRNA)
# RNA: GGGAGUUCUACAGUCCGACGAUCGCUUCGAUAUCCGCAUGCUAAAUAAAUGGAUGGAUGGAUGGAUUGAUUUGUGAAUGAAUGGAUGAAUGGAUGGGUAGGUGGGUGGAUGCAUAGGCAAGUAGAUGAAUGAAUAUGUGGGUAGAAGGGUGAGUGGGUGGAUGAAUGGAUGGAUAGGUUGGUAGGUUAAUGUAUUCGUGGAUGGGUGAAUGGAUGGAUGGAUAGAUAGAUGGGAAGGUGGAUGGACAGAUGGAUGGAUGGAUAGAUAGAUGGACAGGUGGUUGGUGGAUAAAUGAGUGAAUGACUCUUGCGGUCGCACUAGUGUGGAAUUCUCGGGUGUCAAGG
# B9: ENSMUSG00000058297.476|Spock2 (ssRNA)
# RNA: GGGAGUUCUACAGUCCGACGAUCGCUUCGAUAUCCGCAUGCUAGCUGUGUUGGAAAGAGUUCAACCAAAUUACGGCAGCACCACAUCUUGCCGAGCCCUGGAGCUGCCCUACUAAGAGCCUCCUUAGCCCUGGGUGCUGGGAAGGAUGGUGUACGUUGGGGAAGUUUGAGGUUGGAGAGAGUAAAUGUGCCUUGAGAGACCACUCAGAGGUCCCAGGAGGAACGGGGGCGGGGCUUAGCCUGGGAGUUCUGGCAGGAGGCAAAGUUGGUGAGAGUCCUGGGACAUCUUACCCCCAGUGUUCCACUCUUGCGGUCGCACUAGUGUGGAAUUCUCGGGUGUCAAGG
# B10: ENSMUSG00000090935.506|Synj2bp|218:224 (ssRNA)
# RNA: GGGAGUUCUACAGUCCGACGAUCGCUUCGAUAUCCGCAUGCUAAAGCUCCAUAGAAGGCAAGACGCAUUCCACAUCUUGUCUUGACCAGCAGCACUCUGGAGGCCCAGUGUCUGCUACCCUUCUUGUAUCUGAUGGCAUGGGUAACAGCUCUGCCAUGGGCCUGCUUACUUCUAGUAUUCACCUCAGGGCUUGGAAAUUGGUUUUGAAAGGCUUUUAGACAUAGAAAGUAAAACUAAUGGCAAGGAGGAUAAAACACUGUACACACAUGUAUUGUUGAUCUAAAUAAAAAAUAUCAUUGGUAGCUCUUGCGGUCGCACUAGUGUGGAAUUCUCGGGUGUCAAGG
# B11: ENSMUSG00000032194.149|Kank2 (ssRNA)
# RNA: GGGAGUUCUACAGUCCGACGAUCGCUUCGAUAUCCGCAUGCUAGCAGAGGAGACUACUUCUAGAAAUACUUUCAGACCUACAGACAAAAAAGAAAAAAGGCCAUUCCGGAGUGACUCCCAGCAUCACAGCCCAGAACCUCCUCCUCAAAGGAGAGUAAACAGAGACUGUGAUACUGACCAAGUACAGGCGCUCGCUAUGAAGCCCAUAUGUUCCUGAUUAAGAGCUGGCUGGCCUCAGAGCACUCCCAGAACUAGCUUAAAGUGACAGGCUUUGCUGAAAUCCAAAGGGACAAAAGAGUAGUUCUCUUGCGGUCGCACUAGUGUGGAAUUCUCGGGUGUCAAGG
# B12: ENSMUSG00000022095.204|Fam160b2 (ssRNA)
# RNA: GGGAGUUCUACAGUCCGACGAUCGCUUCGAUAUCCGCAUGCUAUUGCCAGGAGGUGACAUGAAAGAGGAGGAAACUCCAUGACCUCUACAUCCCCCGCAGUCCUCCCAGCGGGGGAGGACUUCUCUGCUGCUCCGAAGAACAUCAUGCACUCCUGUGUGUGUGUGUGAGUGUGUGUGUGUGUGUGUGUGUGUGUGUGUGUGUAUGUGUGUGUAUAUGUGUGUGUGUGUGUGUAUGUGUGUGUGUGUGUGUGAGUGAGUGUGUGUGUGUGUGUGUGUGUGUGAGUGUGUGUGUAUAUGUGUGUGCUCUUGCGGUCGCACUAGUGUGGAAUUCUCGGGUGUCAAGG
# B13: ENSMUSG00000022095.206|Fam160b2 (ssRNA)
# RNA: GGGAGUUCUACAGUCCGACGAUCGCUUCGAUAUCCGCAUGCUAGACAUGAAAGAGGAGGAAACUCCAUGACCUCUACAUCCCCCGCAGUCCUCCCAGCGGGGGAGGACUUCUCUGCUGCUCCGAAGAACAUCAUGCACUCCUGUGUGUGUGUGUGAGUGUGUGUGUGUGUGUGUGUGUGUGUGUGUGUGUAUGUGUGUGUAUAUGUGUGUGUGUGUGUGUAUGUGUGUGUGUGUGUGUGAGUGAGUGUGUGUGUGUGUGUGUGUGUGUGAGUGUGUGUGUAUAUGUGUGUGUGUGUGUGAGAGCUCUUGCGGUCGCACUAGUGUGGAAUUCUCGGGUGUCAAGG
# B14: ENSMUSG00000022095.203|Fam160b2 (ssRNA)
# RNA: GGGAGUUCUACAGUCCGACGAUCGCUUCGAUAUCCGCAUGCUACACAGGUUGCCAGGAGGUGACAUGAAAGAGGAGGAAACUCCAUGACCUCUACAUCCCCCGCAGUCCUCCCAGCGGGGGAGGACUUCUCUGCUGCUCCGAAGAACAUCAUGCACUCCUGUGUGUGUGUGUGAGUGUGUGUGUGUGUGUGUGUGUGUGUGUGUGUGUAUGUGUGUGUAUAUGUGUGUGUGUGUGUGUAUGUGUGUGUGUGUGUGUGAGUGAGUGUGUGUGUGUGUGUGUGUGUGUGAGUGUGUGUGUAUAUGCUCUUGCGGUCGCACUAGUGUGGAAUUCUCGGGUGUCAAGG
# B15: ENSMUSG00000022095.205|Fam160b2 (ssRNA)
# RNA: GGGAGUUCUACAGUCCGACGAUCGCUUCGAUAUCCGCAUGCUAGGAGGUGACAUGAAAGAGGAGGAAACUCCAUGACCUCUACAUCCCCCGCAGUCCUCCCAGCGGGGGAGGACUUCUCUGCUGCUCCGAAGAACAUCAUGCACUCCUGUGUGUGUGUGUGAGUGUGUGUGUGUGUGUGUGUGUGUGUGUGUGUGUAUGUGUGUGUAUAUGUGUGUGUGUGUGUGUAUGUGUGUGUGUGUGUGUGAGUGAGUGUGUGUGUGUGUGUGUGUGUGUGAGUGUGUGUGUAUAUGUGUGUGUGUGUGCUCUUGCGGUCGCACUAGUGUGGAAUUCUCGGGUGUCAAGG
# Biological target: TDP-43 (Homo sapiens, UniProt Q13148 1-414)
# Sequence (Q13148 whole entry): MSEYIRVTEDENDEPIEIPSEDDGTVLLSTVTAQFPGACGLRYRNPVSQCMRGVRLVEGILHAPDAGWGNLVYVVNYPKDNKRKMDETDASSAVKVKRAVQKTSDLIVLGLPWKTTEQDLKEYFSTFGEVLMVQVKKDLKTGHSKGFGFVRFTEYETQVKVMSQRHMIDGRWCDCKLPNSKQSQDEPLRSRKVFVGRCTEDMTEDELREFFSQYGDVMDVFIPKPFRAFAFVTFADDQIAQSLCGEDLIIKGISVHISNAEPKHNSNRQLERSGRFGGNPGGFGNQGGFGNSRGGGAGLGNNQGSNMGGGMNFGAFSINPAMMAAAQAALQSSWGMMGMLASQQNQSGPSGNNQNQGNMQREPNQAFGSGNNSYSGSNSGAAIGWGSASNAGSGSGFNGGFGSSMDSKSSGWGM
# Assay: RNA Bind-n-Seq with designed 260-mer pool; 25 mM Tris-HCl, 150 mM KCl, 3 mM MgCl2, BSA (printed 500 mg/mL), 20 units/mL SUPERase IN; pH not stated; 500 nM RNA pool, 1 h, 4 C; TDP-43 5, 50, 500 nM; high values mean tight binding
# Settings: protein: recombinant; tags: SBP (GST cleaved off with PreScission; pGEX-GST-SBP)
# Method in brief: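 The incubation lasted 1 h at 4 °C and used 500 nM of an in vitro-transcribed 260-nt 3′ UTR oligo pool with recombinant SBP-tagged TDP-43 at 5, 50 or 500 nM immobilized on streptavidin beads. It took place in 25 mM Tris-HCl, 150 mM KCl, 3 mM MgCl2, BSA and SUPERase IN. Bound RNA was washed, eluted with biotin, converted to cDNA, PCR-amplified and sequenced to give R, each oligo's normalized abundance in the bound sample divided by that in input. Two independent protein batches provided the duplicates.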
row,Binder,binding signal
1,B1,1.65 R (bound/input frequency ratio)
2,B2,0.455 R (bound/input frequency ratio)
3,B3,0.0389 R (bound/input frequency ratio)
4,B4,1.03 R (bound/input frequency ratio)
5,B5,0.269 R (bound/input frequency ratio)
6,B6,2.5 R (bound/input frequency ratio)
7,B7,8.75 R (bound/input frequency ratio)
8,B8,3.43 R (bound/input frequency ratio)
9,B9,3.44 R (bound/input frequency ratio)
10,B10,0.236 R (bound/input frequency ratio)
11,B11,0.573 R (bound/input frequency ratio)
12,B12,7.95 R (bound/input frequency ratio)
13,B13,3.86 R (bound/input frequency ratio)
14,B14,8.18 R (bound/input frequency ratio)
15,B15,7.87 R (bound/input frequency ratio)
